Source: PubChem
Only some compounds are listed: those with a hit (about 19% of all), similar ones and a draw of the others.
HT1080 IDH1KD tx – HT-1080 IDH1 knockdown cell toxicity (counter line) | hit rate 2% among 360,000 | Potency, µM (titrated, usually from 46.1 µM), inactives show at the highest dose activity, negative = toxicity, actives largely listed as cytotoxic | HT-1080 IDH1 knockdown viability, ATP luminescence, 48 h;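 note: 0% = DMSO wells and -100% = cell-free medium wells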
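After a 2 h attachment period, IDH1KD HT-1080 cells took pin-transferred compound for 48 h at 37 °C; ATP-based luminescence after 10 min room-temperature reagent incubation reported viability.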
KB-3-1 cytotox – kills parental KB-3-1 adenocarcinoma cells | KB-3-1 viability, CellTiter-Glo ATP luminescence, 72 h | Potency, µM (highest dose often 46.1 µM), usual class: cytotoxic | hit rate 1.4% among 400,000 | AID 1347075; note: nearly all actives have a fitted effect of over 60% in size
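Parental KB-3-1 adenocarcinoma cells in phenol-red-free DMEM with 10% FBS were pin-treated with compounds at several concentrations, incubated 72 h at 37 °C, and viability read by CellTiter-Glo luminescence; concentration-effect curves were fitted after normalization.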
HT1080NT lethal – kills 2HG-producing HT-1080-NT fibrosarcoma cells; Potency, µM (top dose mostly 46.1 µM), without a hit: at the top dose activity, negative = less viability, actives largely listed as cytotoxic; AID 686970; hit rate 1.6% among 360,000; HT-1080-NT fibrosarcoma viability, CellTiter-Glo ATP luminescence, 48 h;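 note: NT is the 2HG producing partner of a matched IDH1 knockdown line; 0% = DMSO-treated cells and -100% = media-only wells without cells; nearly all actives have a fitted effect of over 55% in size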
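Fibrosarcoma NT cells, 750 per well in 5% FBS RPMI, were exposed to compound for 48 hours. Viability: CellTiter-Glo luminescence.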
KB-V1 cytotox – KB-V1 MDR subline cytotoxicity; hit rate 3.4% among 400,000; AID 1347076; KB-V1 MDR cells viability, CellTiter-Glo, 72 h; Potency, µM (highest dose often 46.1 µM), usual class: cytotoxic; note: nearly all actives have a fitted effect of over 60% in size
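Compound-treated KB-V1 multidrug-resistant cells, 72 h, 37 degrees C; viability by CellTiter-Glo. Fitted qHTS curves give the values.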
DT40 TDP1 CPT – DT40-hTDP1 cell growth loss with CPT. hit rate 12% among 420,000. chicken DT40 Tdp1-/-;hTDP1 cells + 20 nM CPT, ATP luminescence, 48 h. AID 686979. Potency, µM (doses to about 46.2 µM), without a hit: at the highest dose activity change, negative = growth inhibition, usual class: inhibitors; note: nearly all actives have a fitted effect of over 55% in size
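Chicken DT40 Tdp1-/- cells stably complemented with human TDP1 were seeded at 400 cells/well in medium containing 20 nM camptothecin, exposed to pin-transferred compounds, and grown at 37 °C for at least 48 hr. Viability was read as ATP luminescence.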
DT40 TDP1 no CPT – qHTS for Inhibitors of human tyrosyl-DNA phosphodiesterase 1 (TDP1): qHTS in cells in absence of CPT; hit rate 15% among 420,000; Potency, µM (top dose mostly 46.2 µM), for inactives: at the top dose activity change, negative = growth inhibition, hits mostly inhibitors; DT40 Tdp1-/- hTDP1 cells, no CPT, ATP luminescence, 48 h; AID 686978, 2013; note: nearly all actives have a fitted effect of over 55% in size
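DT40 Tdp1-/-;hTDP1 cells, no CPT (DMSO vehicle only), 400 cells/well; compounds pin-transferred; ≥48 hr, 37 °C; CellTiter-Glo 30 min RT dark, luminescence read.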
* = called active by the depositor; i = inactive; ? = inconclusive; . = no result shown; [ ] = dose if it differs, or a comment. Calls come from the whole dose curve; as a rule, active = well fitted curve in the direction sought with a large enough effect; inconclusive = small, poorly fitted or top-dose-only effect, or another doubt; inactive = no such curve, though single readings can be large; an effect the other way counts as inactive or inconclusive. Unless noted, % is set by controls: 0 for no effect and ±100 for the full control effect; potency is the fitted concentration of half-maximal effect.

SMILES	HT1080 IDH1KD tx	KB-3-1 cytotox	HT1080NT lethal	KB-V1 cytotox	DT40 TDP1 CPT	DT40 TDP1 no CPT
Cc1ccc(-c2nn3c(C)nnc3c3ccccc23)cc1S(=O)(=O)NC(C)(C)CO	?	i	-10%	i	?	?
COc1cc(-c2cnc3c(NC=O)cc(-c4ccsc4)cn23)cc(OC)c1OC	?	0.82µM*	?	1.3µM*	0.18µM*	0.16µM*
c1ccc(-c2ccc(C3=Nn4c(Cn5nnc6ccccc65)nnc4SC3)cc2)cc1	-9%	i	-11%	i	23µM*	?
Nc1ccc(-c2cc(NC=O)c3ncc(-c4cccc(C(F)(F)F)c4)n3c2)cn1	-26%	i	-8%	i	16µM*	10µM*
O=C(CSCC(=O)N1CCCCC1)Nc1nc(-c2ccccc2)c(-c2ccccc2)s1	?	?	-29%	?	18µM*	16µM*
Cc1ccc(-n2nc3c(=O)n(CCCC(=O)NCc4ccco4)nc(C)c3c2C)cc1	2%	?	5%	i	?	-13%
CCN1CCN(Cc2ccc(NC(=O)c3ccc(C)c(NC(=O)c4nccn4C)c3)cc2C(F)(F)F)CC1	2%	i	5%	i	-25%	-29%
COc1cc(CN2CCCC(CO)(Cc3cccc(Cl)c3)C2)cc(OC)c1O (stereo not given)	0%	i	-13%	i	?	?
CCCNC(=O)C1(C)CCN(C(=O)c2cccc(C#N)c2)C1 (stereo not given)	33%	i	28%	i	-2%	1%
O=c1c2ccccc2nc(SCc2cn3ccsc3n2)n1-c1ccccc1	-28%	i	-19%	i	-20%	-23%
COc1ccc(-n2c(C)cc(=O)[nH]c2=O)cc1	5%	i	21%	?	2%	3%
COc1ccc(C2(O)CCN(CCCCOc3ccccc3)CC2)cc1	?	i	?	i	?	?
N#C/C(=C/c1ccc(N2CCCCCC2)o1)c1ccc(F)cc1	9.2µM*	?	?	?	5.2µM*	4.6µM*
CCOc1ccc(-n2c(SCC)nc3c(c2=O)SCC3)cc1	10%	i	10%	i	-13%	?
COc1ccc(CNc2nc3c(c(=O)n(C)c(=O)n3C)n2Cc2ccccc2Cl)cc1	.	i	.	i	?	?
O=C(NCc1nnc2c(C(F)(F)F)cc(Cl)cn12)c1cccnc1	2%	i	2%	i	0%	3%
Cc1nc2c(c(C)c1CCC(=O)NCc1ccccc1)c(=O)n(C)c(=O)n2C	.	i	.	i	1%	?
CC(C)(CSc1ncccn1)NS(=O)(=O)c1ccccc1	4%	?	0%	i	-3%	-10%
O=C(Nc1ccc(Br)cc1F)c1ccc2nc(CCc3ccccc3)oc2c1	.	i	.	i	7.3µM*	12µM*
NC(=O)c1cc2ccc(O)cc2oc1=Nc1ccccc1	-22%	i	-17%	i	15µM*	?
CC1(C(=O)NS(=O)(=O)c2cccc(OC(F)F)c2)CCN1C(=O)CCc1cccs1 (stereo not given)	?	i	10%	i	-2%	0%
CC(=O)/C(N=Nc1cccc(C(F)(F)F)c1)=C(\C)O	14%	i	14%	i	-24%	-14%
Cc1ccc(-c2csc(Cc3nc(-c4cc5ccccc5oc4=O)cs3)n2)cc1	13%	i	-2%	?	18µM*	23µM*
O=S(CC(O)c1ccccc1)c1ccccc1 (stereo not given)	0%	i	-3%	i	?	16µM*
CC(=O)c1ccc(Nc2nc(C(N)CCc3ccccc3)cs2)cc1 (stereo not given)	?	i	21µM*	i	?	16µM*
SMILES	HT1080 IDH1KD tx	KB-3-1 cytotox	HT1080NT lethal	KB-V1 cytotox	DT40 TDP1 CPT	DT40 TDP1 no CPT
COc1ccc(Nc2ccc3c(c2)=NC2(CCCCC2)[N+]=3[O-])cc1	?	15µM*	?	?	2.6µM*	2.6µM*
c1ccc(-c2cccc(N3CC4(CCNCC4)C3)c2)cc1	.	.	.	.	9.2µM*	9.2µM*
CC(=O)N1N=C(c2cccc([N+](=O)[O-])c2)OC1c1ccc(Cl)cc1Cl (stereo not given)	0%	i	-10%	21µM*	-10%	?
COc1cc(NC(=O)CCS(=O)(=O)c2nc(-c3cccs3)cc(C(F)(F)F)n2)cc(OC)c1OC	.	.	.	.	4.1µM*	6.5µM*
C=CCc1ccccc1OCC(O)CN1CCN(c2ccc(OC)cc2)CC1 (stereo not given)	3%	i	0%	i	16µM*	?
S=C(NCCc1ccccn1)Nc1ccc(Cl)c(Cl)c1	10%	i	16%	23µM*	?	?
COc1ccc(CCNCc2csc3nc4ccccc4n23)cc1OC	-17%	?	-6%	?	12µM*	9.2µM*
Cc1cc(C(=O)COC(=O)C2CCN(C(=O)c3ccc(Cl)cc3)CC2)c(C)n1CC1CCCO1 (stereo not given)	-8%	i	-7%	i	?	?
COc1ccc(-c2nc3c(C(=O)NCCN(C)C)cccc3c3ccccc23)cc1	?	?	?	2.3µM*	1.3µM*	4.1µM*
COc1ccc(-n2ccnc(NCc3ccc(Cl)cc3)c2=O)cc1	.	i	.	i	?	15µM*
CNS(=O)(=O)c1cccc(C(=O)NCC(c2ccco2)N(C)C)c1 (stereo not given)	3%	i	3%	i	7%	-3%
CCCn1c2ccccc2c2cnn(CC(=O)NCCc3ccc(OCC)cc3)c(=O)c21	.	i	.	i	?	23µM*
O=C(c1cc2ccccc2o1)N(Cc1ccco1)Cc1cccs1	0%	i	-1%	i	-21%	-25%
CCOC(=O)c1c(C)n(C)c2c1cc(OC(C)=O)c1ccccc12	13%	i	?	i	1%	?
